From PubChem BioAssay (Tox21)
“And” between values parts separate entries of the source, which are not always exact repeats. Equal entries are not always repeated. Records with an inconclusive call do not appear. Entries that show only a call come without a potency. A number with no mark means an inactive call. The source made the active and inactive calls. The call rests on the fitted dose curve; in most records, active means well fitted cell-killing curve with a large enough effect in the repeat runs; inconclusive means weak or mixed curves; inactive means no such curve, though single readings can be large or run the other way.

test: qHTS assay to identify small molecule antagonists of the peroxisome proliferator-activated receptor delta (PPARd) signaling pathway - cell viability counter screen (AID 743213); settings: PPARd-bla HEK293H viability, CellTiter-Glo luminescence, 17 h; series mostly up to 62 µM; further: nearly all actives have a fitted effect of over 50% in size
Summary of the method: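 PPARd-bla HEK293H cells were treated with compounds plus agonist L165041 (300 nM final) for 17 h at 37 C. Viability was then read in the same wells by CellTiter-Glo luminescence after 30 min at room temperature.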
Potency means the concentration at half of the fitted maximal effect.

With `CCCCCCCCCCCCCC=O` as the compound, how does the viability change, negative = cytotoxic read?
Its viability change, negative = cytotoxic is -6.97% [at 6.26 µM].

Which Potency does the source give for `Cc1ccc(Cl)cc1Cl` here?
Its Potency is “inactive”.

Which Potency does the source give for `CN1CCN(c2cc3c(cc2F)c(=O)c(C(=O)O)cn3-c2ccc(F)cc2)CC1` here?
The Potency was “inactive”.

With `O=C1CCCCCCCCCCCN1` as the compound, how does the Potency read?
Its Potency is “inactive”.

Which Potency does the source give for `Cc1c(O)cccc1O` here?
Its Potency is “inactive”.

With `CO/N=C(/C(=O)N[C@@H]1C(=O)N2C(C(=O)OCOC(=O)C(C)(C)C)=C(C)CS[C@H]12)c1csc(N)n1` as the compound, how does the Potency read?
Its Potency is “inactive”.

Which Potency does the source give for `COC(=O)C1=C(C)NC(C)=C(C(=O)OC)C1c1ccccc1[N+](=O)[O-]` here?
The Potency was “inactive”.

With `NC(=O)Nc1ccccc1` as the compound, how does the Potency read?
Its Potency is “inactive”.

With `CC(=O)OC/C=C(\C)CC/C=C(\C)CCC=C(C)C` as the compound, how does the Potency read?
The Potency was “inactive”.

For `CCOC(=O)[C@H](CCc1ccccc1)N[C@@H](C)C(=O)N1[C@H](C(=O)O)C[C@@H]2CCC[C@@H]21`, which Potency is on record?
Its Potency is “inactive”.

With `NS(=O)(=O)c1cc(C(=O)O)cc(N2CCCC2)c1Oc1ccccc1` as the compound, how does the Potency read?
Its Potency is “inactive”.

With `CCOC(=O)Nc1ccc(NCc2ccc(F)cc2)nc1N` as the compound, how does the Potency read?
Its Potency is “inactive”.

With `CCN(Cc1ccncc1)C(=O)C(CO)c1ccccc1` (stereo unspecified) as the compound, how does the Potency read?
The Potency was “inactive”.

Which Potency does the source give for `COC(=O)[C@@H](N)Cc1ccc(O)c(O)c1` here?
Its Potency is “inactive”.

Which Potency does the source give for `COC(=O)c1ccc(C)cc1C1=NC(C)(C(C)C)C(=O)N1` (stereo unspecified) here?
The Potency was “inactive”.

With `C=CCS(=O)(=O)O` as the compound, how does the Potency read?
The Potency was “inactive”.

For `NC(=O)c1ccc(N)cc1`, which Potency is on record?
The Potency was “inactive”.

With `CC(C)OC(=O)c1ccccc1` as the compound, how does the Potency read?
The Potency was “inactive”.

For `CCO/C([O-])=N/c1c[n+](N2CCOCC2)no1`, which Potency is on record?
Its Potency is “inactive”.

With `CN(C)CCCN1c2ccccc2CCc2ccc(Cl)cc21` as the compound, how does the Potency read?
Its Potency is 21.9 µM (active) and 13.3 µM (active).

Which Potency does the source give for `CN1CC(=O)NC1=N` here?
The Potency was “inactive”.
